Experimental data taken from PubChem BioAssay (Tox21).
Records with an inconclusive call do not appear. Activity calls are given as the source filed them. Unless noted, the call rests on the fitted dose curve; in most records, active means well fitted curve in the direction sought with a large enough effect in the repeat runs; inconclusive means weak or mixed curves; inactive means no such curve, though single readings can be large; an effect the other way counts as inactive or inconclusive.

What was measured:
[1] = qHTS assay to identify small molecule agonists of the peroxisome proliferator-activated receptor delta (PPARd) signaling pathway - cell viability counter screen (AID 743211); further: on the % scale 0 is the no-effect control and ±100 the full control effect; nearly all actives have a fitted effect of over 55% in size
In short: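 Multiplexed format: after the 2 h room-temperature LiveBLAzer B/G FRET step, CellTiter-Glo was added to the same wells. Luminescence after 30 min gave cell viability; compound exposure was 17 h at 37C.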

[2] = target: Peroxisome proliferator-activated receptor delta (Homo sapiens) (UniProt Q03181); assay: qHTS assay to identify small molecule agonists of the peroxisome proliferator-activated receptor delta (PPARd) signaling pathway (AID 743212; calls by dose curve; further: on the % scale 0 is the no-effect control and ±100 the full control effect)
In short: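 GeneBLAzer PPARd UAS-bla HEK293H cells (beta-lactamase reporter under UAS control), plated and rested 5 h at 37 C, then exposed to compounds in DMSO at 37 C; LiveBLAzer B/G FRET substrate added, 2 h room temperature, fluorescence read.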

[3] = qHTS assay to identify small molecule antagonists of the peroxisome proliferator-activated receptor delta (PPARd) signaling pathway - cell viability counter screen (AID 743213); further: on the % scale 0 is the no-effect control and ±100 the full control effect; nearly all actives have a fitted effect of over 50% in size
In short: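 HEK293H cells with the PPARd UAS-bla reporter, co-treated 17 h at 37 C with compounds and L165041 (300 nM final), were lysed with CellTiter-Glo. Luminescence indicated viable cell content.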

[4] = target: Peroxisome proliferator-activated receptor delta (Homo sapiens) (UniProt Q03181); assay: qHTS assay to identify small molecule antagonists of the peroxisome proliferator-activated receptor delta (PPARd) signaling pathway (AID 743215; active means well fitted inhibition curve with a large enough effect in the signal ratio in the repeat runs, not every such curve was filed as active; the % refers to the signal ratio;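 further: cells stimulated with agonist L165041 at 300 nM final during compound exposure; series mostly up to about 62 µM; on the % scale 0 is the no-effect control and ±100 the full control effect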)
In short: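 PPARd-bla HEK293H cells (UAS-bla reporter) preincubated 5 h, then given compound plus 300 nM final L165041 agonist for 17 h at 37 C. Beta-lactamase activity read by LiveBLAzer B/G FRET substrate fluorescence after 2 h at room temperature.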

[5] = qHTS assay to identify small molecule agonists of the farnesoid-X-receptor (FXR) signaling pathway - cell viability counter screen (AID 743218); further: on the % scale 0 is the no-effect control and ±100 the full control effect; nearly all actives have a fitted effect of over 45% in size
In short: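 FXR-UAS-bla HEK 293T cells exposed to compounds for 16 h at 37C. Cytotoxicity read in the same wells by CellTiter-Glo luminescence after 30 min at room temperature, following the beta-lactamase FRET read.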

[6] = target: Vitamin D3 receptor (Homo sapiens) (UniProt P11473); assay: qHTS assay to identify small molecule antagonists of the vitamin D receptor (VDR) signaling pathway (AID 743223; active means well fitted inhibition curve with a large enough effect in the signal ratio in the repeat runs, not every such curve was filed as active; the % refers to the signal ratio; further: on the % scale 0 is the no-effect control and ±100 the full control effect)
In short: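 After VDR-bla cells are plated and left 4 h at 37C, DMSO-dissolved compounds and 3 nM (final) calcitriol agonist are added. Incubation continues 16 h at 37C; FRET beta-lactamase substrate then develops 2 h at room temperature.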

[7] = qHTS assay to identify small molecule agonists of the vitamin D receptor (VDR) signaling pathway - cell viability counter screen (AID 743224); further: series mostly up to about 63 µM; on the % scale 0 is the no-effect control and ±100 the full control effect; nearly all actives have a fitted effect of over 50% in size
In short: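 VDR-bla cells, 4 h after plating, exposed to compounds for 16 h at 37C; viability then read in the same wells as CellTiter-Glo luminescence after 30 min at room temperature, following the bla FRET read.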

[8] = qHTS assay to identify small molecule antagonists of the vitamin D receptor (VDR) signaling pathway - cell viability counter screen (AID 743225); further: on the % scale 0 is the no-effect control and ±100 the full control effect; nearly all actives have a fitted effect of over 50% in size
In short: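 Cytotoxicity toward the VDR-bla HEK 293T line was scored by ATP-based CellTiter-Glo luminescence, read in the wells already used for the beta-lactamase readout after 16 h compound treatment under 3 nM 1-alpha,25-dihydroxyvitamin D3 stimulation.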

[9] = qHTS assay to identify small molecule agonists of the NFkB signaling pathway (AID 1159509; active means well fitted curve in the direction sought with a large enough effect in the signal ratio in the repeat runs, not every such curve was filed as active; the % refers to the signal ratio; further: series mostly up to about 61 µM; on the % scale 0 is the no-effect control and ±100 the full control effect)
In short: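 NFkB-bla ME-180 cells with a beta-lactamase reporter under an NF-kB response element were plated overnight, treated with compounds in DMSO for 5 hr at 37 C, then loaded with FRET substrate for 1.5 hr at room temperature.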

[10] = qHTS assay to identify small molecule agonists of the NFkB signaling pathway - cell viability counter screen (AID 1159515; calls by dose curve; further: series mostly up to about 61 µM; on the % scale 0 is the no-effect control and ±100 the full control effect; nearly all actives have a fitted effect of over 55% in size)
In short: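 NFkB-bla ME-180 cells, 2,000/well, plated overnight at 37 C; compound added for 5 hr at 37 C. Viability read in the same wells as the bla reporter, by CellTiter-Glo luminescence after 30 min at room temperature.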

[11] = qHTS assay to identify small molecule agonists of the endoplasmic reticulum stress response signaling pathway (AID 1159516; active means well fitted activation curve with a large enough effect in the signal ratio in the repeat runs, not every such curve was filed as active; the % refers to the signal ratio; further: on the % scale 0 is the no-effect control and ±100 the full control effect)
In short: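 CellSensor ESRE-bla HeLa cells, 1,500 per well, plated overnight, then exposed to compounds for 5 hr at 37 C. Beta-lactamase reporter read with LiveBLAzer B/G FRET substrate after 2 hr at room temperature, 405 nm excitation, 460 and 530 nm emission.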

[12] = qHTS assay to identify small molecule agonists of the endoplasmic reticulum stress response signaling pathway - cell viability counter screen (AID 1159517; calls by dose curve;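 further: HeLa cells carrying an ER stress response element beta-lactamase reporter; series mostly up to about 61 µM; on the % scale 0 is the no-effect control and ±100 the full control effect; nearly all actives have a fitted effect of over 50% in size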)
In short: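 Luminescence readout: CellTiter-Glo, 30 min RT, same wells as the ESRE-bla reporter read. HeLa ESRE-bla, 1,500 cells/well, o/n 37 C; cpd 5 hr 37 C/5% CO2.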

[13] = qHTS assay to identify small molecule antagonists of the retinoid-related orphan receptor gamma (ROR-gamma) signaling pathway - cell viability counter screen (AID 1159520)
In short: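 Tet-on ROR gamma CHO cells (1,000/well) were plated 4 hr, given compounds in DMSO for 2 hr at 37 C, then induced with 1 uM final doxycycline for 16 hr. Viability was read as ATP by CellTiter-Glo luminescence after 30 min.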

[14] = target: Nuclear receptor ROR-gamma (Homo sapiens) (UniProt P51449); assay: qHTS assay to identify small molecule antagonists of the retinoid-related orphan receptor gamma (ROR-gamma) signaling pathway (AID 1159521)
In short: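 Readout: ONE-Glo luciferase luminescence, 30 min at room temperature. System: Tet-on RORγ CHO, RORE-LUC. Sequence: compound 2 h, doxycycline 1 uM final, 16 h at 37 C.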

[15] = qHTS assay to identify small molecule agonists of the AP-1 signaling pathway - cell viability counter screen (AID 1159525; calls by dose curve; further: nearly all actives have a fitted effect of over 55% in size)
In short: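 ME-180 AP-1-bla, 2500 cells/well, Opti-MEM + 0.5% dialyzed FBS; overnight 37 °C; cpd 15-pt titration, 5 h 37 °C; CellTiter-Glo 30 min RT; luminescence read; normalised to TOAB and DMSO controls.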

[16] = qHTS assay to identify small molecule agonists of the AP-1 signaling pathway (AID 1159526; calls by dose curve; further: on the % scale 0 is the no-effect control and ±100 the full control effect)
[17] = target: Bile acid receptor (Homo sapiens) (UniProt Q96RI1); assay: qHTS assay to identify small molecule antagonists of the farnesoid-X-receptor (FXR) signaling pathway (AID 743217; active means well fitted inhibition curve with a large enough effect in the signal ratio in the repeat runs, not every such curve was filed as active; the % refers to the signal ratio; further: on the % scale 0 is the no-effect control and ±100 the full control effect)
In short: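 FXR-UAS-bla HEK 293T cells (beta-lactamase reporter) given compound plus chenodeoxycholic acid (50 uM final), 16 h at 37C. LiveBLAzer B/G FRET substrate added for 2 h at room temperature; fluorescence read.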

[18] = target: Bile acid receptor (Homo sapiens) (UniProt Q96RI1); assay: qHTS assay to identify small molecule agonists of the farnesoid-X-receptor (FXR) signaling pathway (AID 743220; active means well fitted activation curve with a large enough effect in the signal ratio in the repeat runs, not every such curve was filed as active; the % refers to the signal ratio; further: on the % scale 0 is the no-effect control and ±100 the full control effect)
In short: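 Beta-lactamase reporter under UAS control in GeneBLAzer FXR HEK 293T cells (5000/well) measured with LiveBLAzer FRET substrate after 2 h at room temperature. Compound exposure lasted 16 h at 37C.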

[19] = qHTS assay to identify small molecule antagonists of the farnesoid-X-receptor (FXR) signaling pathway - cell viability counter screen (AID 743221; active means well fitted cell-killing curve with a large enough effect in the repeat runs, not every such curve was filed as active)
In short: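 CellTiter-Glo, 30 min RT, luminescence; same wells as the LiveBLAzer FRET read. Cells: FXR-UAS-bla HEK 293T. Treatment: compound with chenodeoxycholic acid 50 uM final, 16 h at 37 C.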

[20] = target: Vitamin D3 receptor (Homo sapiens) (UniProt P11473); assay: qHTS assay to identify small molecule agonists of the vitamin D receptor (VDR) signaling pathway (AID 743222; calls by dose curve; further: on the % scale 0 is the no-effect control and ±100 the full control effect)
In short: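 VDR-bla cells plated 4 h at 37 C, then exposed to compounds for 16 h at 37 C. Beta-lactamase reporter activity measured by fluorescence after 2 h room-temperature loading with LiveBLAzer B/G FRET substrate.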

Bile acid receptor (Homo sapiens), sequence (Q96RI1 whole entry, looked up): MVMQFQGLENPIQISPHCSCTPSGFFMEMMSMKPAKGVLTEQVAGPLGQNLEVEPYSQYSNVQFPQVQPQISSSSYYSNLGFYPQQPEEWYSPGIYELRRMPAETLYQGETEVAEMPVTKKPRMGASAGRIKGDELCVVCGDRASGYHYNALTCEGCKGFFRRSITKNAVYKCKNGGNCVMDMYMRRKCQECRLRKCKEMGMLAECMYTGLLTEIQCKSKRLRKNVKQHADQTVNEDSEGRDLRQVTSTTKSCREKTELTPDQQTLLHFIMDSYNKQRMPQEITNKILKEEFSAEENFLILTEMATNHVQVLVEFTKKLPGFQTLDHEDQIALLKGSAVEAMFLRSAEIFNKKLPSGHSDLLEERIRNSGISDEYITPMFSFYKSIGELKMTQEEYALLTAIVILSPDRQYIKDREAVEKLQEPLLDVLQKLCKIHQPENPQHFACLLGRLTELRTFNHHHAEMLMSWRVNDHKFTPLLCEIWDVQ
Peroxisome proliferator-activated receptor delta (Homo sapiens), sequence (Q03181 whole entry, looked up): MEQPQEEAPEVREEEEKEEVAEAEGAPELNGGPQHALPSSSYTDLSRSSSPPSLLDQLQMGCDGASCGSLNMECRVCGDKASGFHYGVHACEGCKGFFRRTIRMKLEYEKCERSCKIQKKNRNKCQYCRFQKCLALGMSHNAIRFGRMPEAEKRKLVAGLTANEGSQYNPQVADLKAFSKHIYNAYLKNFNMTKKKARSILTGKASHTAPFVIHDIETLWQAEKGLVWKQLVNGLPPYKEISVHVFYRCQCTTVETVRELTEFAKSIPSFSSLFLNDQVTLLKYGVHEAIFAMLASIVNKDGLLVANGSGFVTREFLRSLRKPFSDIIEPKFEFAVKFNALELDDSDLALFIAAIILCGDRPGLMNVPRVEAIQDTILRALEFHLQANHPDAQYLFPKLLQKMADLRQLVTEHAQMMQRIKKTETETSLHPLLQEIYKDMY
Vitamin D3 receptor (Homo sapiens), sequence (P11473 whole entry, looked up): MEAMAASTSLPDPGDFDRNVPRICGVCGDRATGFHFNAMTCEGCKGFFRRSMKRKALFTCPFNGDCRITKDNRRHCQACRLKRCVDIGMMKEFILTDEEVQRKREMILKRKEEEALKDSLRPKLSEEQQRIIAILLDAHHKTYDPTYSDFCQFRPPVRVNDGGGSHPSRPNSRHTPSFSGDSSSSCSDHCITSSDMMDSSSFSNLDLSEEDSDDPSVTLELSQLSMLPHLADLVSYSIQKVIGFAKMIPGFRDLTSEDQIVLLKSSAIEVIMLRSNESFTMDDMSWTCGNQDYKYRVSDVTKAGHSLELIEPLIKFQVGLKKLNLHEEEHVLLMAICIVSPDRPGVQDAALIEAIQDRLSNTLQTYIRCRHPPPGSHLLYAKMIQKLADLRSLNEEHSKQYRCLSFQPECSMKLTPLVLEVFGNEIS

Cc1ncc([N+](=O)[O-])n1CC(C)O (stereo unspecified)
inactive: outcome [1] | outcome [2] | outcome [3] | outcome [4] | outcome [5] | outcome [6] | outcome [7] | outcome [8] | outcome [9] | outcome [10] | outcome [11] | outcome [12] | outcome [13] | outcome [14] | outcome [15] | outcome [16]

C[C@@H](O)C(=O)O
inactive: outcome [1] | outcome [2] | outcome [3] | outcome [17] | outcome [5] | outcome [18] | outcome [19] | outcome [20] | outcome [7] | outcome [8] | outcome [9] | outcome [10] | outcome [11] | outcome [12] | outcome [13] | outcome [14] | outcome [15] | outcome [16]

CCOC(=O)CC1(C)OCC(C)O1 (stereo unspecified)
inactive: outcome [1] | outcome [2] | outcome [3] | outcome [4] | outcome [19] | outcome [7] | outcome [8] | outcome [9] | outcome [10] | outcome [11] | outcome [12] | outcome [13] | outcome [14] | outcome [15] | outcome [16]

OCCN1CCOCC1
inactive: outcome [1] | outcome [2] | outcome [3] | outcome [4] | outcome [19] | outcome [7] | outcome [8] | outcome [9] | outcome [10] | outcome [11] | outcome [12] | outcome [13] | outcome [14] | outcome [15] | outcome [16]

CCCCCCCCCCCCCCCCCC#N
inactive: outcome [1] | outcome [2] | outcome [3] | outcome [19] | outcome [7] | outcome [8] | outcome [9] | outcome [10] | outcome [11] | outcome [12] | outcome [13] | outcome [14] | outcome [15] | outcome [16]

C=CCOC(=O)CCCCCC
inactive: outcome [1] | outcome [2] | outcome [3] | outcome [5] | outcome [8] | outcome [9] | outcome [10] | outcome [11] | outcome [12] | outcome [13] | outcome [14] | outcome [15] | outcome [16]

CCC/C=C(\C=O)CC
inactive: outcome [1] | outcome [2] | outcome [3] | outcome [19] | outcome [20] | outcome [7] | outcome [9] | outcome [10] | outcome [11] | outcome [12] | outcome [13] | outcome [14] | outcome [15] | outcome [16]

Cc1ccc(C(C)NC(=O)[C@@H](NC(=O)OC(C)C)C(C)C)cc1 (stereo partly specified)
inactive: outcome [1] | outcome [2] | outcome [3] | outcome [17] | outcome [18] | outcome [19] | outcome [7] | outcome [8] | outcome [9] | outcome [10] | outcome [11] | outcome [12] | outcome [13] | outcome [14] | outcome [15] | outcome [16]

CC1(C)CC(OC(=O)CCCCCCCCC(=O)OC2CC(C)(C)NC(C)(C)C2)CC(C)(C)N1
inactive: outcome [1] | outcome [2] | outcome [3] | outcome [19] | outcome [6] | outcome [7] | outcome [8] | outcome [9] | outcome [10] | outcome [11] | outcome [12] | activity, negative = cytotoxicity [13] 1.22% [at 19 µM] | activity change, negative = inhibition [14] 5.06% [at 19 µM] | viability change, negative = cytotoxic [15] -4.65% [at 15.8 µM] | activation [16] 13.3% [at 15.8 µM]
